PubChem BioAssay AID1851 (National Center for Advancing Translational Sciences (NCATS), 2009)
Where “and” joins values, the source holds several entries; their conditions need not be identical. Equal values may be shown once. Hit rate of the full screen: of about 16,000 compounds, about 4,000 (25%) were called active. Not shown: some 26% with an inconclusive outcome. Calls come from the whole dose curve; as a rule, active = well fitted curve in the direction sought with a large enough effect; inconclusive = small, poorly fitted or top-dose-only effect, or effect the other way; inactive = no such curve, though single readings can be large or run the other way. These entries were drawn from the full list. Some compounds were tested as several samples or in several runs, with calls that do not always agree.

The compounds below were run against Cytochrome P450 2C9 (Homo sapiens) (UniProt P11712) (assay: Cytochrome panel assay with activity outcomes). Details: recombinant CYP, pro-luciferin dealkylation, luminescence, p450-cyp2c9; series mostly up to 57.1 µM.
% is set by controls: 0 for no effect and ±100 for the full control effect.

Sequence of Cytochrome P450 2C9 (Homo sapiens) (P11712 whole entry, looked up): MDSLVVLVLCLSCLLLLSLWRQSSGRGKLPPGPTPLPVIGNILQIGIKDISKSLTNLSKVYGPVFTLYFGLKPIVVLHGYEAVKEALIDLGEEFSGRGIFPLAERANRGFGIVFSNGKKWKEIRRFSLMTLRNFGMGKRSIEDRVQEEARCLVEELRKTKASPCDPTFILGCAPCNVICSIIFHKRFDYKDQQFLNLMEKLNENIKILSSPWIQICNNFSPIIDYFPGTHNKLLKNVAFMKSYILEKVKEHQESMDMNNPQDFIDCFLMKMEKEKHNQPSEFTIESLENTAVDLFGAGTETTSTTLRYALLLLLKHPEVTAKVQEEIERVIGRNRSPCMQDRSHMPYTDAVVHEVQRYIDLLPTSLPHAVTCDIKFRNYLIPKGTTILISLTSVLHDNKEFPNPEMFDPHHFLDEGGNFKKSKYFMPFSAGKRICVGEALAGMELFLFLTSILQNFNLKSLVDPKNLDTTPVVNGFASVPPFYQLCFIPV

Row | SMILES | AC50 | activity, negative = inhibition
1 | C=CC1=C(C)C2=Cc3c(C=C)c(C)c4[n]3[Sn+2][n]3c(c(C)c(CCC(=O)O)c3=CC3=NC(=C4)C(C)=C3CCC(=O)O)=CC1=N2 | inactive | –
2 | Cc1cccc(NC(=O)CSc2nc(-c3ccccc3)c(C#N)c(=O)[nH]2)c1C | 0.355 µM (active) | –
3 | Cc1ccccc1-c1cc(NCc2cccnc2)ncn1 | – | -13% [at 2.29 µM] (inactive)
4 | O=c1nc(-c2ccccc2)cn[nH]1 | inactive | –
5 | O=C(c1ccncc1)N1CCC2(CC1)CCN(c1ccccn1)CC2 | 10 µM (active) | –
6 | COc1ccc(-c2nc3cnc(OC)nc3n(C)c2=O)cc1 | inactive | –
7 | Cc1ccnc(NS(=O)(=O)c2ccc(N=[N+]=[N-])cc2)n1 | – | -7.68% [at 11.4 µM] (inactive)
8 | COC(=O)C1=C(C)NC2=C(C(=O)CCC2)C1c1cn(Cc2ccc(Cl)cc2Cl)nc1-c1ccccc1 (stereo unspecified) | 1 µM (active) | –
9 | CN(C)CCCN1CC(C(=O)O)CC1=O (stereo unspecified) | inactive | –
10 | CCN(CC)S(=O)(=O)c1cc(C(=O)Nc2ccncc2)ccc1Cl | 0.141 µM (active) | –
11 | Nc1cc(C(=O)O)[nH]c(=O)n1 | – | 7.9% [at 11.4 µM] (inactive)
12 | O=C(Nc1nnc(C2CC2)s1)c1cc(S(=O)(=O)N2CCN(c3ccccc3)CC2)ccc1Cl | 7.08 µM (active) | –
13 | FC(F)(F)c1cc(CN2CC3(CCNCC3)C2)cc(C(F)(F)F)c1 | inactive | –
14 | COc1ccccc1N1CCN(CCCCNC(=O)c2ccc3ccccc3c2)CC1 | inactive | –
15 | COc1cccc(OC)c1/C(O)=C(\C#N)c1nc2ccccc2[nH]1 | 11.2 µM (active) | –
16 | Cc1cccc(NC(=S)NNC(=O)CCn2cc(C)cn2)c1 | inactive | –
17 | COc1ccccc1-c1cc(NCc2cccs2)ncn1 | – | 17.3% [at 2.29 µM] (inactive)
18 | N#Cc1ccc(CN2CC3(CCN(C(=O)c4cccc(F)c4)CC3)C2)cc1 | inactive | –
19 | O=C(O)[C@@H]1[C@@H](C(=O)NCc2ccccn2)[C@@H]2C=C[C@@H]1O2 | – | 1.33% [at 11.4 µM] (inactive)
20 | CCOC(=O)Nc1ccc(C(=O)NCC2CCCO2)cc1 (stereo unspecified) | inactive | –
21 | COc1ccc2nccc(C(=O)O)c2c1 | inactive | –
22 | CCS(=O)(=O)N1CCC(C(=O)NCc2ccco2)CC1 | inactive | –
23 | N=C(N)SCCCN | – | 7.79% [at 11.4 µM] (inactive)
24 | C=CCn1c(SCC)nc2sc3c(c2c1=O)CCc1ccccc1-3 | 10 µM (active) | –

Row | SMILES | AC50 | activity, negative = inhibition
25 | CC(C)n1nnnc1SCC(=O)NCCc1ccccc1 | 15.8 µM (active) | –
26 | CCc1ccc(-c2ccc(C(=O)C(F)(F)F)[nH]2)cc1 | inactive | –
27 | CCCCCOc1ccc(OC(=O)c2ccncc2)cc1 | 2.82 µM (active) | –
28 | Cn1cccc1C(=O)N1CCC2(CC1)CCN(c1ccccc1)CC2 | inactive | –
29 | CC(CC(=O)O)(CC(=O)O)C(=O)O | – | -9.5% [at 11.4 µM] (inactive)
30 | Cn1ncc2c(Cl)ncnc21 | – | 0.147% [at 11.4 µM] (inactive)
31 | O=C(NNS(=O)(=O)c1ccc(Cl)cc1)c1cnn(-c2ccccc2)c1-n1cccc1 | 1.78 µM (active) | –
32 | Cc1scc2c1N(C(=O)CN1CCN(C)CC1)c1ccccc1NC2=O | inactive and 2.51 µM (active) | –
33 | c1ccc2sc(SCCSc3nc4ccccc4s3)nc2c1 | – | 23.1% [at 11.4 µM] (inactive)
34 | COc1ccc(CCN2C(=O)C(Oc3ccccc3C)C2c2ccc3c(c2)OCO3)cc1OC (stereo unspecified) | 7.94 µM (active) | –
35 | O=C(O)Cc1cc2ccccc2nc1C(=O)O | inactive | –
36 | O[C@@H](c1ccccc1)C1CCN(CCc2ccccc2)CC1 | inactive | –
37 | NC([N-]/N=C/c1ccccn1)=[S]=[Fe].O=S(=O)(O)O | – | -29.5% [at 11.4 µM] (inactive)
38 | CCOC(=O)N/N=C1/C[C@@H](O)[C@@H](O)[C@@H]2[C@@H]3C(=O)N(C4CCCCC4)C(=O)[C@H]3CC[C@H]12 | – | -8.52% [at 11.4 µM] (inactive)
39 | Cc1cc(NC(=O)Nc2ccc(N(C)C)cc2)c2cc(F)cc(F)c2n1 | 6.31 µM (active) | –
40 | Oc1ccc([C@@H]2CNCCc3c2cc(O)c(O)c3Cl)cc1 | inactive | –
41 | CN1CCN(c2ncc3nc(-c4cccs4)c(=O)n(C[C@H]4CCCO4)c3n2)CC1 | inactive | –
42 | CCCCC(=O)NC(Nc1cc(C)ccn1)(C(=O)OCC)C(F)(F)F (stereo unspecified) | 22.4 µM (active) | –
43 | COc1ccc(CNc2ccnc(-c3ccccc3C(F)(F)F)n2)c(OC)c1 | – | 3.78% [at 2.29 µM] (inactive)
44 | Cc1ccc(-n2cnc(=O)c3cccnc32)cc1 | inactive | –
45 | CCN(CC)[C@@H](C)CN1c2ccccc2Sc2ccccc21 | – | -14.4% [at 25.6 µM] (inactive)
46 | CC1(C)CC(=O)C(CCCN2C(=O)c3ccccc3C2=O)C(=O)C1 | 17.8 µM (active) | –
47 | Cc1cc2nc3[nH]c4c(Cl)cc(Cl)cc4c3nc2cc1C | – | -11.6% [at 11.4 µM] (inactive)
48 | COc1c(O[C@H]2O[C@@H](CO)[C@@H](O)[C@@H](O)[C@@H]2O)cc2c(c1OC)-c1ccc(SC)c(=O)cc1[C@H](NC(C)=O)CC2 | inactive | –

Row | SMILES | AC50 | activity, negative = inhibition
49 | Cc1c(O)c(=O)n(-c2ccccc2)n1C | inactive | –
50 | CCCCOC(=O)c1ccc(O)cc1 | – | -30% [at 25.6 µM] (inactive)
51 | CCOc1ccc(-c2cc(CCCC(=O)NCCc3ccc(OC)c(OC)c3OC)no2)cc1 | 1 µM (active) | –
52 | COc1ccc(-n2cccc2C=O)cc1OC | inactive | –
53 | CCCCCC/C(C)=C1/SC(=S)NC1=O | 5.01 µM (active) | –
54 | COc1cccc2c1C(=O)c1c(O)c3c(c(O)c1C2=O)C[C@](O)(C(=O)CO)C[C@H]3O[C@@H]1C[C@H](N)[C@H](O)[C@H](C)O1 | – | -8.75% [at 25.6 µM] (inactive)
55 | COc1ccc(CCNC(=O)CC(NS(=O)(=O)c2ccc(NC(C)=O)cc2)C(C)C)cc1OC (stereo unspecified) | 2.51 µM (active) | –
56 | Nc1ncnc(N(c2ccccc2)C2CCCCC2)c1[N+](=O)[O-] | inactive | –
57 | O=C(CCCCn1c(=O)c2ccccc2n(CC(=O)NC2CCCC2)c1=O)NC1CCCC1 | 10 µM (active) | –
58 | Cc1noc(C)c1-c1nc(NC2CCNCC2)c2ccccc2n1 | – | 13% [at 2.29 µM] (inactive)
59 | COc1ccc(OC)c(NC(=O)c2c3c(nc4ccccc24)CCC3)c1 | 14.1 µM (active) | –
60 | C/C=C\C(=O)N(CC)c1ccccc1C | inactive | –
61 | Nc1ccccc1CCCC(=O)O | – | 1.29% [at 11.4 µM] (inactive)
62 | CCOc1ccc(CCNC(=O)CCCN2C(=O)c3ccccc3C2=O)cc1OCC | 15.8 µM (active) | –
63 | Nc1ncnc2c1ncn2C[C@@H](O)C(=O)O | – | -0.945% [at 11.4 µM] (inactive)
64 | CCOC(=O)C1=C(c2ccccc2)N=c2s/c(=C\c3cccc(O)c3)c(=O)n2C1c1cccs1 (stereo unspecified) | inactive | –
65 | Cc1nn(CC(=O)NCCN2CCOCC2)c(C)c1[N+](=O)[O-] | inactive | –
66 | Cc1nnc(SCC2=C(C(=O)O)N3C(=O)[C@@H](NC(=O)Cn4cnnn4)[C@@H]3SC2)s1 | inactive | –
67 | O=C1C(=O)N(Cc2ccc(Cl)c(Cl)c2)c2ccccc21 | inactive | –
68 | O=C(c1cnccn1)N1CCC[C@@]2(CCN(c3ncccn3)C2)C1 | inactive | –
69 | CCc1cccc(NC(=O)CN(C)S(=O)(=O)c2cnc[nH]2)c1 | 0.631 µM (active) | –
70 | COc1ccc(S(=O)(=O)N2CCC(NC(=O)Nc3ccc(C)cc3)CC2)cc1 | inactive | –
71 | CCN1CCN(c2nc(C)c3c(n2)CCCC3=O)CC1 | inactive | –
72 | Cc1ccc(/C=N/n2c(-c3cccs3)n[nH]c2=S)cc1 | 1.58 µM (active) | –

Row | SMILES | AC50 | activity, negative = inhibition
73 | O=C(Nc1cc2ccccc2oc1=O)C1CCCCC1 | inactive | –
74 | CC[C@H](CN(C)C)C(=O)c1ccco1 | – | 0.0002% [at 11.4 µM] (inactive)
75 | CC(=O)O[C@@H](C)C[N+](C)(C)C | inactive | –
76 | Cc1ccc(OCCNC(=O)c2cc(-n3cnnc3)ccc2Cl)cc1C | 11.2 µM (active) | –
77 | CCn1c(=O)c2[nH]c(-c3ccccc3)nc2n(CC)c1=O | inactive | –
78 | Cc1ccc(C(=O)NNC(=S)NC(=O)c2ccc(Cl)cc2)cc1 | 2 µM (active) | –
79 | Cc1cccc(NC(=S)c2nc3ccccc3s2)c1 | inactive | –
80 | O=c1c(-c2ccccc2)nc2cnc(N3CCOCC3)nc2n1CCc1ccccc1 | 7.94 µM (active) | –
81 | CC(=O)CC(=O)Nc1ccc2ccccc2c1 | – | 21.1% [at 11.4 µM] (inactive)
82 | COC(=O)[C@@]1(Cc2ccccc2)[C@@H]2C(=CC(=O)[C@H]2CC(=O)C(=O)N(C)C)CN1C(=O)c1ccccc1 | inactive | –
83 | CCN(c1ccccc1)S(=O)(=O)c1ccc(NC(=S)NC(=O)c2cccs2)cc1 | 1 µM (active) | –
84 | CCOC(=O)Cn1c(CN(Cc2ccccc2)Cc2ccccc2)nc2c1c(=O)[nH]c(=O)n2C | 14.1 µM (active) | –
85 | CCOc1cc(/C=N/O)cc(Cl)c1OC | inactive | –
86 | c1cn(-c2ncnc3ccc(-c4ccoc4)cc23)cn1 | – | -25.3% [at 2.29 µM] (inactive)
87 | CC(C)c1ccc(/C=N/NC(=O)CN(c2cccc(Cl)c2Cl)S(C)(=O)=O)cc1 | 8.91 µM (active) | –
88 | Cc1ccccc1-c1cc(C(=O)n2cccn2)c2cc(Cl)ccc2n1 | 5.01 µM (active) | –
89 | COCCNC(=O)c1cn(Cc2c(F)cccc2Cl)nn1 | inactive | –
90 | CCOC(=O)N1CCN(C(=O)c2cccn3c(=O)c4cc(Cl)ccc4nc23)CC1 | 8.91 µM (active) | –
91 | CN(C)C(=O)c1ccc(-c2nccc(NCc3cccnc3)n2)cc1 | – | 5.1% [at 2.29 µM] (inactive)
92 | Clc1ccc(Sc2ccc(/C=N/n3cnnc3)o2)cc1 | 7.94 µM (active) | –
93 | O=C(c1cnccn1)N1CCC[C@@]2(CCN(c3ccncc3)C2)C1 | inactive | –
94 | O=c1[nH][nH]c(C(F)(F)F)c1C=Nc1ccccc1 | inactive | –
95 | O=C(Nc1ccc(F)cc1Cl)c1ccc2c(=O)n3c(nc2c1)CCCCC3 | inactive | –
96 | COc1cc(/C=C\C(=O)N2CCC=CC2=O)cc(OC)c1OC | – | 17.9% [at 25.6 µM] (inactive)
